In PubChem BioAssay (NCI):
About 83,000 compounds went through this panel and 20% of them were active in at least one assay; those are over-represented in the sample as a whole.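 Treatment: one concentration, 48 hours, 96-well format. Scoring: percent growth, with anything below 10 considered active.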 Calls of active or inactive are those of the source.

tested on: HL-60(TB) leukemia; assay: NCI-60 one-dose screen, 48 h (100 = growth as untreated, 0 = no growth, -100 = all killed); conditions: 10 µM unless noted

SMILES | growth
C/C1=C\CCC2(C)OC2CC2CCC(C)(O)C(CC1)C2(C)C (stereo unspecified) | 142% (inactive)
COc1cc(-c2nc3ccc(C)cc3[nH]2)ccc1OCc1nnc(-c2ccc(CC(C)C)cc2)o1 | 110% (inactive)
c1csc(-c2[nH]nc3c2CCc2ccccc2-3)c1 | 132% (inactive)
O=C(Nc1ccc(CN2CCOCC2)c(C(F)(F)F)c1)c1nc2ccc3[nH]ncc3c2c2c1CCCC2 | 98.1% (inactive)
Cc1ccc(S(=O)(=O)N2CCc3ccc(O)c4c3C2Cc2cc(Cl)ccc2-4)cc1 (stereo unspecified) | 85.3% (inactive)
COc1cc(OC)c(NC(=O)c2cc3ccccc3cc2O)cc1Cl | 22% (inactive)
CCN1C(=O)N(CC)C2Nn3c(s/c(=C\c4cccc(F)c4)c3=O)=NC21 (stereo unspecified) | 38.6% (inactive)
O=C(O)c1cn(C2CC2)c2cc(N3CCN(C(=O)N4CCOCC4)CC3)c(F)cc2c1=O | 90.3% (inactive)
CS(=O)(=O)N1CCc2c(-c3cnc(N)nc3)nc(N3CCOCC3)nc21 | 34.9% (inactive)
O=C1OCC2=C1C(c1cccc(Cl)c1)c1cc3c(cc1N2CCO)OCO3 (stereo unspecified) | -19.3% (active)
COc1ccc(-c2nn(-c3ccccc3)cc2/C=C2\SC(=S)N(CCc3ccc(O)cc3)C2=O)cc1 | 84% (inactive)
